The results in this text go back to PubChem BioAssay (EPA / NIEHS).

The structures appear in SMILES notation. Records with an inconclusive call do not appear. The source made the active and inactive calls. How the source made its calls, unless noted: active means hit-call score of the fitted dose curve at least 0.9, where 1 is the maximum; inconclusive means response in the unintended direction; inactive means score below 0.9.

Test [1] can be described thus: ATG_TAL_CIS: Attagene CIS-FACTORIAL HepG2 Assay for human TAL Basal Promoter (AID 2282966; active means hit-call score of the fitted dose curve at least 0.9, where 1 is the maximum; inactive means score below 0.9;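 further: background control endpoint measuring basal TAL promoter reporter mRNA not a specific factor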). As to conditions: HepG2 Attagene cis-factorial TAL promoter reporter; actives raise or lower the signal. In a few lines: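 Endogenous transcription-factor activity is sensed in HepG2 cells through transfected cis-promoter reporter constructs. After 24 h dosing, reporter transcripts are quantified by RT-PCR and capillary electrophoresis. Gain or loss of signal is fitted relative to DMSO.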

The nature of test [2]: ATG_TGFb_CIS: Attagene CIS-FACTORIAL HepG2 Assay for human Transforming Growth Factor (TGF) (AID 2282967; active means hit-call score of the fitted dose curve at least 0.9, where 1 is the maximum; inactive means score below 0.9). The settings on record: HepG2 Attagene CIS TGFb reporter, mRNA transcription; actives raise or lower the signal. The essentials:
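Liver HepG2 line, cis-factorial reporter panel, 24 h dosing. Quantitation: RT-PCR products labeled with 6-FAM, cut with HpaI, resolved by capillary electrophoresis; DMSO-referenced bidirectional analysis.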

A short description of test [3]: ATG_VDRE_CIS: Attagene CIS-FACTORIAL HepG2 Assay for human Vitamin D Receptor Element (VDRE) (AID 2282968; active means hit-call score of the fitted dose curve at least 0.9, where 1 is the maximum; inactive means score below 0.9). As to conditions: HepG2 VDRE cis-reporter transcription, actives raise or lower the signal. In a few lines: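 Transfected HepG2 reporter cells, chemical treatment 24 h. RNA isolated, cDNA amplified with reporter-specific primers, products analysed by capillary electrophoresis. Endpoint fitted in both directions versus DMSO.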

Test [4] has as its target Estrogen receptor (Homo sapiens) (UniProt P03372). Description: ATG_ERa_TRANS: Attagene TRANS-FACTORIAL HepG2 Assay for human Estrogen Receptor alpha (ERa) (AID 2282970). As to conditions: HepG2 Attagene TRANS ERa GAL4 reporter, mRNA. In a few lines:
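Transfected HepG2 cells carrying GAL4-UAS-driven reporter units were dosed for 24 hours. Total RNA was reverse-transcribed, reporter sequences PCR-amplified, FAM-labelled, HpaI-digested and resolved by capillary electrophoresis. Increases over DMSO control defined activity.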

Test [5] has as its target Steroid hormone receptor ERR1 (Homo sapiens) (UniProt P11474). The test is described as follows: ATG_ERRa_TRANS: Attagene TRANS-FACTORIAL HepG2 Assay for human Estrogen-Related Receptor alpha (ERRa) (AID 2282971). The settings on record: HepG2 Attagene TRANS reporter, ERRa transactivation. The essentials: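 HepG2 cells were transiently transfected with multiple GAL4-UAS reporter units, then dosed with compound for 24 h. Total RNA was reverse-transcribed, reporter cDNA PCR-amplified and fluorescently labelled, and fragments resolved by capillary electrophoresis; induction was compared with DMSO.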

Test [6] addresses X-box-binding protein 1 (Homo sapiens) (UniProt P17861). Description: ATG_Xbp1_CIS: Attagene CIS-FACTORIAL HepG2 Assay for human X-box Binding Protein 1 (XBP1) (AID 2282972; active means hit-call score of the fitted dose curve at least 0.9, where 1 is the maximum; inactive means score below 0.9). The settings on record: HepG2 XBP1 cis-element reporter, Attagene multiplex; actives raise or lower the signal. The essentials:
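Human hepatoma HepG2, cis-element reporter system, 24 h treatment; mRNA quantified by RT-PCR/CE fluorescence; fit relative to DMSO.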

Test [7] in a line: ATG_GAL4_TRANS: Attagene TRANS-FACTORIAL HepG2 Assay for GAL4 (Internal Marker) (AID 2282976). As to conditions: HepG2 Attagene TRANS GAL4 internal marker reporter. In a few lines:
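Fluorescence from capillary electrophoresis of labelled RT-PCR products quantifies reporter mRNA induction after 24 h dosing of HepG2 cells carrying transfected GAL4-UAS reporter transcription units. Vehicle DMSO serves as baseline.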

Test [8] concerns the target Estrogen-related receptor gamma (Homo sapiens) (UniProt P62508). The test is described as follows: ATG_ERRg_TRANS: Attagene TRANS-FACTORIAL HepG2 Assay for human Estrogen-Related Receptor gamma (ERRg) (AID 2282977).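 Further: hits increase reporter signal over DMSO so potencies reflect activators.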 The settings on record: HepG2 Attagene TRANS reporter, ERRg transactivation. The essentials:
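Readout: fluorescent reporter-mRNA fragments resolved by capillary electrophoresis after RT-PCR and HpaI cut. Cells: transiently transfected HepG2 carrying GAL4-UAS reporters driven by exogenous NR-Gal4 chimeras, dosed 24 h. Activity fitted upward relative to DMSO baseline.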

The target of test [9] is Glucocorticoid receptor (Homo sapiens) (UniProt P04150). Description: ATG_GR_TRANS: Attagene TRANS-FACTORIAL HepG2 Assay for human Glucocorticoid Receptor (GR) (AID 2282978).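 Further: activators score as hits since higher reporter transcript over DMSO is fitted.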 The settings on record: HepG2 Attagene TRANS GR reporter, mRNA transcription. In a few lines:
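In this trans-factorial format, exogenous NR-GAL4 chimeric proteins in transfected HepG2 cells regulate GAL4-UAS reporter transcription. After 24 h treatment, reporter mRNA induction relative to DMSO is read by RT-PCR and capillary electrophoresis.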

Test [10] has as its target Bile acid receptor (Homo sapiens) (UniProt Q96RI1). The test is described as follows: ATG_FXR_TRANS: Attagene TRANS-FACTORIAL HepG2 Assay for Farnesoid X Receptor (FXR) (AID 2282979).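 Further: hits raise reporter mRNA above DMSO so AC50 marks FXR activation.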 As to conditions: HepG2 Attagene TRANS FXR-GAL4 reporter transcription. In a few lines: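 Chimeric FXR-GAL4 activity in transiently transfected human HepG2 liver cells is scored as induction of reporter mRNA after 24 h of dosing. Detection uses RT-PCR with fluorescent labelling and capillary electrophoresis, with DMSO serving as baseline.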

Test [11] addresses Oxysterols receptor LXR-beta (Homo sapiens) (UniProt P55055). Description: ATG_LXRb_TRANS: Attagene TRANS-FACTORIAL HepG2 Assay for human Liver X Receptor beta (LXRb) (AID 2282981). As to conditions: HepG2 Attagene TRANS GAL4-LXRb reporter, mRNA. The essentials: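 Liver-derived HepG2 cells transfected with Gal4-responsive reporters were dosed for 24 h. Activation was scored as rise in reporter mRNA, by RT-PCR and capillary electrophoresis, above DMSO baseline.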

Test [12] can be described thus: ATG_M_06_TRANS: Attagene TRANS-FACTORIAL HepG2 Assay for M06 Transcription Factor (Internal Marker) (AID 2282983).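 Further: reporter transcript level by RT-PCR then capillary electrophoresis fluorescence.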 The settings on record: HepG2 Attagene TRANS M06 internal marker reporter. In a few lines: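 Human liver HepG2 cells bearing transiently transfected chimeric NR-GAL4 reporter units were treated with chemicals for 24 h. Total RNA was reverse-transcribed, reporter sequences amplified and labelled, then quantified by capillary electrophoresis. Activity was fitted upward relative to DMSO.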

Test [13] is described as follows: ATG_M_32_TRANS: Attagene TRANS-FACTORIAL HepG2 Assay for M32 Transcription Factor (Internal Marker) (AID 2282984).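 Further: transcript level of a background control reporter unit measured by RT-PCR and capillary electrophoresis.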 As to conditions: HepG2 Attagene TRANS M32 internal marker reporter. The essentials: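 Fluorescence-detected mRNA induction, HepG2 liver cells, 24 h after dosing. Multiple GAL4-UAS reporter units introduced by transient transfection; background-control endpoint analysed for gain of signal against DMSO.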

Test [14] has as its target Transcriptional activator Myb (Homo sapiens) (UniProt P10242). Description: ATG_Myb_CIS: Attagene CIS-FACTORIAL HepG2 Assay for human Myeloblastosis (Myb) Proto-Oncogene Transcription Factor (AID 2282986; active means hit-call score of the fitted dose curve at least 0.9, where 1 is the maximum; inactive means score below 0.9). The settings on record: HepG2 Attagene CIS-FACTORIAL Myb reporter transcription; actives raise or lower the signal. In a few lines: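 Steps: transfect HepG2 with cis-regulated reporter units; dose with chemical for 24 h; isolate RNA, reverse-transcribe, PCR-amplify and FAM-label reporter sequences; digest with HpaI; resolve by capillary electrophoresis. Activity fitted in both directions relative to DMSO.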

In test [15] the target is Nuclear respiratory factor 1 (Homo sapiens) (UniProt Q16656). The test is described as follows: ATG_NRF1_CIS: Attagene CIS-FACTORIAL HepG2 Assay for human Nuclear Respiratory Factor 1 (NRF1) Orphan Gene (AID 2282987; active means hit-call score of the fitted dose curve at least 0.9, where 1 is the maximum; inactive means score below 0.9). As to conditions: HepG2 NRF1 cis-element reporter, Attagene multiplex; actives raise or lower the signal. In a few lines: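 Fluorescence intensity of labelled reporter cDNA fragments, resolved by capillary electrophoresis, served as readout for NRF1 cis-element activity. Transiently transfected HepG2 cells were dosed for 24 hours; activity in either direction was fitted against DMSO negative control.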

Test [16] concerns the target Nuclear receptor subfamily 1 group I member 3 (Homo sapiens) (UniProt Q14994). Description: ATG_CAR_TRANS: Attagene TRANS-FACTORIAL HepG2 Assay for human Constitutive Androstane Receptor (CAR) (AID 2282969).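 Further: activators raise reporter mRNA above DMSO so AC50 marks induction.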 The settings on record: HepG2 Attagene TRANS-FACTORIAL CAR reporter. In a few lines:
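Steps: transient transfection of HepG2 with multiple GAL4-UAS reporter units; 24 h compound incubation; RNA isolation, RT-PCR, 6-FAM primer extension, HpaI digest; capillary electrophoresis. Gain-of-signal relative to DMSO negative control.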

For test [17], the target named is Hepatocyte nuclear factor 4-alpha (Homo sapiens) (UniProt P41235). Description: ATG_HNF4a_TRANS: Attagene TRANS-FACTORIAL HepG2 Assay for human Hepatocyte Nuclear Factor 4 alpha (HNF4a) (AID 2282982). The settings on record: HepG2 HNF4a transactivation reporter, mRNA readout. The essentials: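 Using HepG2 liver cells transfected with GAL4-UAS reporter units, chemical-induced mRNA increases were assessed after 24 hours. Fluorescent RT-PCR fragments were separated by capillary electrophoresis and compared with DMSO negative controls.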

For test [18], the target named is Oxysterols receptor LXR-alpha (Homo sapiens) (UniProt Q13133). The test is described as follows: ATG_LXRa_TRANS: Attagene TRANS-FACTORIAL HepG2 Assay for human Liver X Receptor alpha (LXRa) (AID 2282980). As to conditions: HepG2 Attagene TRANS reporter, LXRa transactivation. The essentials: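 Transient HepG2 transfectants, 24 h dosing, RT-PCR/CE mRNA reporter quantitation; gain-of-signal vs DMSO.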

The nature of test [19]: ATG_M_19_TRANS: Attagene TRANS-FACTORIAL HepG2 Assay for M19 Transcription Factor (Internal Marker) (AID 2282974). As to conditions: HepG2 Attagene TRANS-FACTORIAL M19 internal marker reporter. The essentials:
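Cells: human HepG2, transiently transfected with multiplexed reporter transcription units. Exposure: 24 h. Detection: RT-PCR of reporter mRNA with capillary electrophoresis. Analysis: gain-of-signal vs DMSO.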

For test [20], the target named is Nuclear receptor subfamily 4 group A member 2 (Homo sapiens) (UniProt P43354). Description: ATG_NURR1_TRANS: Attagene TRANS-FACTORIAL HepG2 Assay for human Nuclear Receptor Related Protein 1 (NURR1) (AID 2282985). As to conditions: HepG2 Attagene TRANS reporter, mRNA readout. In a few lines:
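Chimeric NR-Gal4 proteins were expressed in human HepG2 cells bearing GAL4-UAS reporter units, and induced reporter mRNA was quantified 24 h post-dosing by RT-PCR and capillary electrophoresis.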

Oxysterols receptor LXR-beta (Homo sapiens), sequence (P55055 whole entry, looked up, the tested form may be a part): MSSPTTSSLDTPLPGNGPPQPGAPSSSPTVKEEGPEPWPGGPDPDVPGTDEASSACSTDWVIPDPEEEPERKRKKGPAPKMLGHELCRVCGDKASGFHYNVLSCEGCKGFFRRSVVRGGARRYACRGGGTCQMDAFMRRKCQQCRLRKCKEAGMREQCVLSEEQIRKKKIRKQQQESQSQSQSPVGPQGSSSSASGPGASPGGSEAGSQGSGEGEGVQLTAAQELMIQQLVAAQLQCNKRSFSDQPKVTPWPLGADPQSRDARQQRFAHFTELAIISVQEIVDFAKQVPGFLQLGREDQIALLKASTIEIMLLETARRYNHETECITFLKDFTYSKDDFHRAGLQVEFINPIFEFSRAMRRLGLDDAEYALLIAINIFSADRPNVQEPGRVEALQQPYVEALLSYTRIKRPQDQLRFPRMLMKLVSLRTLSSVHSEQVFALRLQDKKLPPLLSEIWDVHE
Bile acid receptor (Homo sapiens), sequence (Q96RI1 whole entry, looked up, the tested form may be a part): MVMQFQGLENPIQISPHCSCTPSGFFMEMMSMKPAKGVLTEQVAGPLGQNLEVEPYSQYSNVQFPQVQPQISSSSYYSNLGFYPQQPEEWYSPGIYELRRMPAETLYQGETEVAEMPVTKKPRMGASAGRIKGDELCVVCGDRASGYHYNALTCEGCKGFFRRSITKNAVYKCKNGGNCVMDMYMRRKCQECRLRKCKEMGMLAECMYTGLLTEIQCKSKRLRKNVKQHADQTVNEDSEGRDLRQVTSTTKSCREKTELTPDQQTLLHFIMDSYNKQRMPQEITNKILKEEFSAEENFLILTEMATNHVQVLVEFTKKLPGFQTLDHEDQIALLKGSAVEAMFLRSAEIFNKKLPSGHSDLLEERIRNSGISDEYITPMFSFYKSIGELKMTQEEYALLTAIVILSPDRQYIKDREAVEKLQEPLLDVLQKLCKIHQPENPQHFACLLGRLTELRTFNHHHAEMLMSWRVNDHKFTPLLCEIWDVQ
Transcriptional activator Myb (Homo sapiens), sequence (P10242 whole entry, looked up): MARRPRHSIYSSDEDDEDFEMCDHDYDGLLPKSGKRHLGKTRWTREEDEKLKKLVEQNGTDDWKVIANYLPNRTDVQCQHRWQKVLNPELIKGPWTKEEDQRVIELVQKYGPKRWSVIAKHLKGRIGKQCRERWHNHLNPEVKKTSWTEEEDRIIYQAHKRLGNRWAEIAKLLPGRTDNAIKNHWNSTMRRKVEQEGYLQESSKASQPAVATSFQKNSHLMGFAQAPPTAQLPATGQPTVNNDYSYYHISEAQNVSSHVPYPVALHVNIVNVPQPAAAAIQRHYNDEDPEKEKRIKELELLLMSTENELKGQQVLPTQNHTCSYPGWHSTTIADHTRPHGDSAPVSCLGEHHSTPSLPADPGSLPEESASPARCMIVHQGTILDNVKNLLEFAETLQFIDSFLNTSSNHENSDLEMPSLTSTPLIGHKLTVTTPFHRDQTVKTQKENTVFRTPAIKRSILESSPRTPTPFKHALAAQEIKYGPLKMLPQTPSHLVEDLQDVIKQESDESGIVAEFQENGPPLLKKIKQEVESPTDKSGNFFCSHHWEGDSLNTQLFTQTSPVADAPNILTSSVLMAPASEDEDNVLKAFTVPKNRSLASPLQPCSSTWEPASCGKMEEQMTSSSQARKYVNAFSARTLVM
Estrogen-related receptor gamma (Homo sapiens), sequence (P62508 whole entry, looked up, the tested form may be a part): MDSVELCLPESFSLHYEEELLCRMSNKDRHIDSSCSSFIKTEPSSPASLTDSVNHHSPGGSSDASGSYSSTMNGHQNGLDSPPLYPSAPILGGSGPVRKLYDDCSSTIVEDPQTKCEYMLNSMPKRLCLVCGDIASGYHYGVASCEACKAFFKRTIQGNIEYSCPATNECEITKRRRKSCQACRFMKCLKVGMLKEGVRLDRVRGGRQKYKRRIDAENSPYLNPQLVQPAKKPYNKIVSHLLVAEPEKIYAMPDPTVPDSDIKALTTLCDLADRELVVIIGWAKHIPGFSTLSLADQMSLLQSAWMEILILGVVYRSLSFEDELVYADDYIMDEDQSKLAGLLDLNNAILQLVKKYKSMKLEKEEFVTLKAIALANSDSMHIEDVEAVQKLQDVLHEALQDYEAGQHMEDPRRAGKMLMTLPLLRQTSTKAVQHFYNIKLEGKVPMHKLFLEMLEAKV
Nuclear receptor subfamily 1 group I member 3 (Homo sapiens), sequence (Q14994 whole entry, looked up, the tested form may be a part): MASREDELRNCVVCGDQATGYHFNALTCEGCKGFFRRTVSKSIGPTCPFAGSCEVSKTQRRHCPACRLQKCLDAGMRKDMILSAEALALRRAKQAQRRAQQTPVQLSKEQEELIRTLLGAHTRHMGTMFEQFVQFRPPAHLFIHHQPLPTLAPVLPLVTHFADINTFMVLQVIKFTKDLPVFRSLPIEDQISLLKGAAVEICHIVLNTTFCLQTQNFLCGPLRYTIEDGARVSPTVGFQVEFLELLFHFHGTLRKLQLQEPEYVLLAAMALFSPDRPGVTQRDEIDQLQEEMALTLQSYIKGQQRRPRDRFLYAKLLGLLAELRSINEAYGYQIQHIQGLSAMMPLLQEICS
Nuclear respiratory factor 1 (Homo sapiens), sequence (Q16656 whole entry, looked up, the tested form may be a part): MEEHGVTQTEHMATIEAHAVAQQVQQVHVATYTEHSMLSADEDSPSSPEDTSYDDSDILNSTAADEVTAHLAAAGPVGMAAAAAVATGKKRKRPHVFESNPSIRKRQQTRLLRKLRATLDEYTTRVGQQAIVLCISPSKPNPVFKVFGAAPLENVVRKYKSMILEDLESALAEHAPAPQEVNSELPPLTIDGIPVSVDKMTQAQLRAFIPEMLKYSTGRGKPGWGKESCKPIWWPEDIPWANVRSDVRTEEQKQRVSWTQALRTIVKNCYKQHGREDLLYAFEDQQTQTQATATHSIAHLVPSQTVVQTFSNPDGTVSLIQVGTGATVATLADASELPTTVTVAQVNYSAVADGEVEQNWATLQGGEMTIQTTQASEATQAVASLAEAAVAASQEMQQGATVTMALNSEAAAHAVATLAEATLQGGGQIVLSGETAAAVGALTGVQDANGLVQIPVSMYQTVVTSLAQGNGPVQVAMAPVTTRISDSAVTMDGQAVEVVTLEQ
Glucocorticoid receptor (Homo sapiens), sequence (P04150 whole entry, looked up, the tested form may be a part): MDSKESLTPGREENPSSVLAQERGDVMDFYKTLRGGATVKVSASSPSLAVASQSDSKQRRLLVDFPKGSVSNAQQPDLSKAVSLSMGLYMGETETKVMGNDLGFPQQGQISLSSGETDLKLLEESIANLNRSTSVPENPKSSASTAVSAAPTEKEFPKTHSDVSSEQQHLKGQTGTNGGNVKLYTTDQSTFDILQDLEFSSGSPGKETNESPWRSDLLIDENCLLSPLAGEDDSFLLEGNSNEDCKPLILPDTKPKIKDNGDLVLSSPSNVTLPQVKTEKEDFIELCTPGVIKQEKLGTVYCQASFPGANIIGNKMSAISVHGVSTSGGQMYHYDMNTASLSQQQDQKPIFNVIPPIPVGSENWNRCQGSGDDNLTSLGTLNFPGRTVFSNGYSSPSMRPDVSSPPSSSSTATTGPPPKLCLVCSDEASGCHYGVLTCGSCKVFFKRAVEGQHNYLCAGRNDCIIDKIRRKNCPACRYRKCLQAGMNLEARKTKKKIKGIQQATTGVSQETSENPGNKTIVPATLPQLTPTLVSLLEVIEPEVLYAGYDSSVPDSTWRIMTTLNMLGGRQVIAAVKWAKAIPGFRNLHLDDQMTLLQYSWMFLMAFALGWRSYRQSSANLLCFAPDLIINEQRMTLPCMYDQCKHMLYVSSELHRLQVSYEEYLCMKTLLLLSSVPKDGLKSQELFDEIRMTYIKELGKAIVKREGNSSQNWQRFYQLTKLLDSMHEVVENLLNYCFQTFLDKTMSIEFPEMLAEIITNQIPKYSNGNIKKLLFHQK
Hepatocyte nuclear factor 4-alpha (Homo sapiens), sequence (P41235 whole entry, looked up, the tested form may be a part): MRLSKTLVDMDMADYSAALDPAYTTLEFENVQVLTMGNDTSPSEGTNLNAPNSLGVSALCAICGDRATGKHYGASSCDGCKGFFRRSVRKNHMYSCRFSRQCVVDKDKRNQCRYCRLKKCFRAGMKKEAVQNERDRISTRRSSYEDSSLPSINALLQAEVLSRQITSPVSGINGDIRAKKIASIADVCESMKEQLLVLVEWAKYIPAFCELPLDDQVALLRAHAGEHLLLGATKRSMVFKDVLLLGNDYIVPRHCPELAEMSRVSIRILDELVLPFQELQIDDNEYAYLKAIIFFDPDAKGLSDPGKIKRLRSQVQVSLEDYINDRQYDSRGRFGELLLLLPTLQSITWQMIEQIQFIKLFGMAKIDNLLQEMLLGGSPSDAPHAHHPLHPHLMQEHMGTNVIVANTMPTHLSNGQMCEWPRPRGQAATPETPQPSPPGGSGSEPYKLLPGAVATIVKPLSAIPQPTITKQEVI
Steroid hormone receptor ERR1 (Homo sapiens), sequence (P11474 whole entry, looked up, the tested form may be a part): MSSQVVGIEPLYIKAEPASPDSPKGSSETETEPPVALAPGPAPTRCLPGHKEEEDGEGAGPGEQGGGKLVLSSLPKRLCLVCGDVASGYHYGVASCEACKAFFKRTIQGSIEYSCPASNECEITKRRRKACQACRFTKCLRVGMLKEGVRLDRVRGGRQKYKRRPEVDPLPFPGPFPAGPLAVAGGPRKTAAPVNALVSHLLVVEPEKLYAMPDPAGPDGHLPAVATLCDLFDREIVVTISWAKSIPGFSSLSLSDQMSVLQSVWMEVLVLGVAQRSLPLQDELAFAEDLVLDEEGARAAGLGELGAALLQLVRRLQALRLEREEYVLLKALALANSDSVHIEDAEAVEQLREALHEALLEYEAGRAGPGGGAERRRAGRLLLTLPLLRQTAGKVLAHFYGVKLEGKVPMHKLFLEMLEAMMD
X-box-binding protein 1 (Homo sapiens), sequence (P17861 whole entry, looked up): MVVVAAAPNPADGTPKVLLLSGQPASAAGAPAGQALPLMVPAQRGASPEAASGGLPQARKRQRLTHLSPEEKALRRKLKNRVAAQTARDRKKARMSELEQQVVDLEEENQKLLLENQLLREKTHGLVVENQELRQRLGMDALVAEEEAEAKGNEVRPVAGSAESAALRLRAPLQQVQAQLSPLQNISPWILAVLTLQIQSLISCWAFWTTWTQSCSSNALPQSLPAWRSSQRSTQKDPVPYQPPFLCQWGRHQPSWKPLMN

With `Brc1cc(Br)c(Oc2c(Br)cc(Br)c(Br)c2Br)cc1Br`, the result in test [1], in test [2], in test [3], in [4], in test [5] and in test [6] was inactive. The outcome in test [7], in test [8], in test [9], in [10], in [11] and in test [12] was inactive. Also, the compound was classed as inactive in [13], in test [14] and in test [15].

As to `CCOC(=O)CN[C@@H](C(=O)N1CC[C@H]1C(=O)NCc1ccc(/C(N)=N/O)cc1)C1CCCCC1`, the result in test [1], in [2], in test [3], in test [16], in test [5] and in [6] was inactive. Further, the compound was called inactive in [7], in test [8], in test [9], in test [10], in [11] and in test [17]. Moreover, the result in [12], in test [13], in [14] and in [15] was inactive.

Turning to `CCc1cccc(CC)c1NC(=O)C(=O)O`, the result in test [1], in test [2], in test [3], in test [16], in [6] and in test [7] was inactive. Besides, the result in [8], in test [9], in test [10], in test [18], in test [11] and in [12] was inactive. The result in test [13], in test [14] and in test [15] was inactive.

On to `CC(C)C=O`, for which the call in test [1], in test [2], in [3], in [16], in test [5] and in [6] was inactive. Further, the compound was called inactive in [19], in [7], in [8], in [9], in [18] and in [11]. For the same compound, the result in [17], in [13], in [20], in [14] and in test [15] was inactive.

Take `c1ccc(CNc2ncnc3c2ncn3C2CCCCO2)cc1` (stereo not drawn): the call in test [1], in test [2], in test [16], in [6], in test [9] and in test [10] was inactive. Also, the call in test [18], in [11], in test [17], in test [12], in test [13] and in test [14] was inactive. Moreover, the compound was classed as inactive in [15]. In addition, in test [3], the AC50 is 22.9 µM (active).

Regarding `CC1CCC(C(=O)O)CC1` (stereo not drawn), the compound was called inactive in [1], in test [2], in test [3], in [4], in [5] and in test [6]. The call in test [19], in test [8], in [9], in test [10], in test [18] and in [11] was inactive. For the same compound, the call in test [17], in [13], in [14] and in [15] was inactive.

Regarding `CCC(=O)C=Cc1ccc(OC)cc1`, the result in test [1], in test [2], in test [16], in test [5], in test [6] and in test [8] was inactive. Also, the result in [9], in test [10], in test [11], in test [17], in test [12] and in test [20] was inactive. The compound was called inactive in [15]. The AC50 in [3] was 65.6 µM (active); in [14], 137 µM (active).

What is called AC50 is the concentration giving half of the maximal activity seen.
